Source: ChEMBL document CHEMBL2218924, “A broad activity screen in support of a chemogenomic map for kinase signalling research and drug discovery” (Biochem J, 2013)

Molecular target: T1, CDK3/cyclin E (Homo sapiens) (UniProt P24864+O96020+Q00526)
Conditions: at 1 µM

T1 sequence (O96020 whole entry, looked up): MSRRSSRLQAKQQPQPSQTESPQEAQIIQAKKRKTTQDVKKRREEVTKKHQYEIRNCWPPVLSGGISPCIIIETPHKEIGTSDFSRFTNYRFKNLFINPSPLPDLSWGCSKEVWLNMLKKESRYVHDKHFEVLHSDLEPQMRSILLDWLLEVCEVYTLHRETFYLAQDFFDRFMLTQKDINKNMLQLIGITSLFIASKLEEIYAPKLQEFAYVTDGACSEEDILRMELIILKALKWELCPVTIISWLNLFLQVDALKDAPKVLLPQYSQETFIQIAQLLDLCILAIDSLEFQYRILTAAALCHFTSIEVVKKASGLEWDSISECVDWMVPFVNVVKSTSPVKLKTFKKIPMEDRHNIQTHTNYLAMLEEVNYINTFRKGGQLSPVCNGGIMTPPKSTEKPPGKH
T1 sequence (P24864 whole entry, looked up): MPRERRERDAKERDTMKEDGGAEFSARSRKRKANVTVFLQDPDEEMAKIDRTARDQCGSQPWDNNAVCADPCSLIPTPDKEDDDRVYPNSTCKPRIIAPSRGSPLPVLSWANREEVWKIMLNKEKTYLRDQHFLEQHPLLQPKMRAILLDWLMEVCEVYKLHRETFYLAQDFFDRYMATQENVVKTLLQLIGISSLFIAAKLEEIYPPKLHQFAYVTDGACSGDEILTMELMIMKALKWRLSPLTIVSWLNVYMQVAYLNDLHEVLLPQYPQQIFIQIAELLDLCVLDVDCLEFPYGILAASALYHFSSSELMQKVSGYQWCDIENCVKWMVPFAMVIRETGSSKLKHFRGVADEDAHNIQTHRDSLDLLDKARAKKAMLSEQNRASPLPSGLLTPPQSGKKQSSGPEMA
T1 sequence (Q00526 whole entry, looked up): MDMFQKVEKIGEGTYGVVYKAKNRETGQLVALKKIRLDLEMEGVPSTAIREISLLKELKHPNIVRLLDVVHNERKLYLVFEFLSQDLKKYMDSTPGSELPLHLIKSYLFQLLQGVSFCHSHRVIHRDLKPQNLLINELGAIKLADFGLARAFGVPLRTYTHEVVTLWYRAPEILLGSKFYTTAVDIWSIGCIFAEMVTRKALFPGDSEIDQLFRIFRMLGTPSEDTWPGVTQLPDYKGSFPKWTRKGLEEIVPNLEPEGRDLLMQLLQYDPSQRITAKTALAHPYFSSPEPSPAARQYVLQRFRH

Question: `COC(=O)[C@@]1(O)C[C@H]2O[C@]1(C)n1c3ccccc3c3c4c(c5c6ccccc6n2c5c31)C(=O)NC4` was tested. Which residual activity did it give?
Answer: 27%

Question: For `COc1cc2ncnc(Nc3ccc(OCc4ccccc4)cc3)c2cc1OC`, which residual activity is on record?
Answer: 110%

Question: How did the residual activity turn out when `CCn1cnc2c(Nc3cccc(Cl)c3)nc(N[C@@H]3CCCC[C@@H]3N)nc21` was run?
Answer: 6%

Question: How did the residual activity turn out when `CCc1nc(-c2ccc(OC)cc2)[nH]c1-c1ccncc1` was run?
Answer: 102%

Question: `O=C1Nc2ccc3ncsc3c2/C1=C/c1c[nH]cn1` was tested. Which residual activity did it give?
Answer: 1%

Question: Which residual activity does the source give for `O=c1[nH]c2ccccc2n1C1CCN(Cc2ccc(-c3nc4cc5[nH]cnc5cc4nc3-c3ccccc3)cc2)CC1` here?
Answer: 105%

Question: Which residual activity does the source give for `C[S+]([O-])c1ccc(-c2nc(-c3ccc(F)cc3)c(-c3ccncc3)[nH]2)cc1` (stereo not given) here?
Answer: 108%

Question: Which residual activity does the source give for `O=[N+]([O-])/C=C/c1ccc2c(c1)OCO2` here?
Answer: 87%

Question: `CC(C)[C@H](CO)Nc1nc(Nc2cccc(Cl)c2)c2ncn(C(C)C)c2n1` was tested. Which residual activity did it give?
Answer: 14%

Question: How did the residual activity turn out when `O=C1NC(=O)c2c1c1c3ccccc3n3c1c1c2c2ccccc2n1C1CCC3O1` was run?
Answer: 46%

Question: Which residual activity does the source give for `CC(C)(C)c1cc(C=C(C#N)C#N)cc(Br)c1O` here?
Answer: 109%

Question: For `COc1cc(OC)c(/C=C2\C(=O)Nc3ccccc32)c(OC)c1`, which residual activity is on record?
Answer: 84%

Molecular target: T1, CDK3/cyclin E (Homo sapiens)
Conditions: at 10 µM

Question: Which residual activity does the source give for `COc1ccc2c(c[n+](C)c3c4cc5c(cc4ccc23)OCO5)c1OC` here?
Answer: 85%

Question: Which residual activity does the source give for `COC(=O)[C@@]1(O)C[C@H]2O[C@]1(C)n1c3ccccc3c3c4c(c5c6ccccc6n2c5c31)C(=O)NC4` here?
Answer: 2%

Question: Which residual activity does the source give for `N/C(=N\[N+](=O)[O-])N/N=C\c1ccc(-c2cccc([N+](=O)[O-])c2)o1` here?
Answer: 81%

Question: `COc1cc2ncnc(Nc3ccc(OCc4ccccc4)cc3)c2cc1OC` was tested. Which residual activity did it give?
Answer: 100%

Question: For `CCn1cnc2c(Nc3cccc(Cl)c3)nc(N[C@@H]3CCCC[C@@H]3N)nc21`, which residual activity is on record?
Answer: 0%

Question: With `O=C1Nc2ccc3ncsc3c2/C1=C/c1c[nH]cn1` as the compound, how does the residual activity read?
Answer: -1%

Question: For `O=c1[nH]c2ccccc2n1C1CCN(Cc2ccc(-c3nc4cc5[nH]cnc5cc4nc3-c3ccccc3)cc2)CC1`, which residual activity is on record?
Answer: 82%

Question: Which residual activity does the source give for `C[S+]([O-])c1ccc(-c2nc(-c3ccc(F)cc3)c(-c3ccncc3)[nH]2)cc1` (stereo not given) here?
Answer: 93%

Question: Which residual activity does the source give for `O=[N+]([O-])/C=C/c1ccc2c(c1)OCO2` here?
Answer: 88%

Question: How did the residual activity turn out when `CC(C)[C@H](CO)Nc1nc(Nc2cccc(Cl)c2)c2ncn(C(C)C)c2n1` was run?
Answer: 3%

Question: Which residual activity does the source give for `O=C1NC(=O)c2c1c1c3ccccc3n3c1c1c2c2ccccc2n1C1CCC3O1` here?
Answer: 41%

Question: How did the residual activity turn out when `CC(C)(C)c1cc(C=C(C#N)C#N)cc(Br)c1O` was run?
Answer: 103%

Question: For `COc1cc(OC)c(/C=C2\C(=O)Nc3ccccc32)c(OC)c1`, which residual activity is on record?
Answer: 78%

Question: For `c1cc(-c2cnn3cc(-c4ccc(OCCN5CCCCC5)cc4)cnc23)ccn1`, which residual activity is on record?
Answer: 41%

Molecular target: T2, Cyclin-dependent kinase 5/CDK5 activator 1 (Homo sapiens) (UniProt Q00535+Q15078)
Conditions: at 1 µM

T2 sequence (Q00535 whole entry): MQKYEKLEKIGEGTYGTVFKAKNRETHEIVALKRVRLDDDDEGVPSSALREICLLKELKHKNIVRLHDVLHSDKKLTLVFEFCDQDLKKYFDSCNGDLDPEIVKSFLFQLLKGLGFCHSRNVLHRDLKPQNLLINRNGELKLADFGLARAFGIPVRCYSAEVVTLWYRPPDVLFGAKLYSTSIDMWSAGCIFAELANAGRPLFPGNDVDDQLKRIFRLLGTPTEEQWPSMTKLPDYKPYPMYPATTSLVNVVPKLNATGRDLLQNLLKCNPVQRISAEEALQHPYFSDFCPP
T2 sequence (Q15078 99-307 partner limits assumed): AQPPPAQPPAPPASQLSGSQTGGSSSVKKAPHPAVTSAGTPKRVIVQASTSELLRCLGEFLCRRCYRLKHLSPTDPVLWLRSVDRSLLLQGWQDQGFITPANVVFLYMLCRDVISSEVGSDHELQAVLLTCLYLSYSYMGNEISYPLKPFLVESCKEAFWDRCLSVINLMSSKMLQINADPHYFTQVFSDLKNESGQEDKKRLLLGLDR

Question: How did the residual activity turn out when `COC(=O)[C@@]1(O)C[C@H]2O[C@]1(C)n1c3ccccc3c3c4c(c5c6ccccc6n2c5c31)C(=O)NC4` was run?
Answer: 4%

Question: For `COc1cc2ncnc(Nc3ccc(OCc4ccccc4)cc3)c2cc1OC`, which residual activity is on record?
Answer: 106%

Question: For `COc1ccc2c(c1)/C(=C/c1cnc[nH]1)C(=O)N2`, which residual activity is on record?
Answer: 0%

Question: How did the residual activity turn out when `CCn1cnc2c(Nc3cccc(Cl)c3)nc(N[C@@H]3CCCC[C@@H]3N)nc21` was run?
Answer: 1%

Question: `CCc1nc(-c2ccc(OC)cc2)[nH]c1-c1ccncc1` was tested. Which residual activity did it give?
Answer: 101%

Question: How did the residual activity turn out when `O=C1Nc2ccc3ncsc3c2/C1=C/c1c[nH]cn1` was run?
Answer: 1%

Question: How did the residual activity turn out when `O=c1[nH]c2ccccc2n1C1CCN(Cc2ccc(-c3nc4cc5[nH]cnc5cc4nc3-c3ccccc3)cc2)CC1` was run?
Answer: 95%

Question: How did the residual activity turn out when `C[S+]([O-])c1ccc(-c2nc(-c3ccc(F)cc3)c(-c3ccncc3)[nH]2)cc1` (stereo not given) was run?
Answer: 117%

Question: Which residual activity does the source give for `O=[N+]([O-])/C=C/c1ccc2c(c1)OCO2` here?
Answer: 97%

Question: With `CC(C)[C@H](CO)Nc1nc(Nc2cccc(Cl)c2)c2ncn(C(C)C)c2n1` as the compound, how does the residual activity read?
Answer: 0%

Question: With `O=C1NC(=O)c2c1c1c3ccccc3n3c1c1c2c2ccccc2n1C1CCC3O1` as the compound, how does the residual activity read?
Answer: 73%

Question: How did the residual activity turn out when `CC(C)(C)c1cc(C=C(C#N)C#N)cc(Br)c1O` was run?
Answer: 107%

Question: For `COc1cc(OC)c(/C=C2\C(=O)Nc3ccccc32)c(OC)c1`, which residual activity is on record?
Answer: 88%

Question: For `c1cc(-c2cnn3cc(-c4ccc(OCCN5CCCCC5)cc4)cnc23)ccn1`, which residual activity is on record?
Answer: 55%

Molecular target: T2, Cyclin-dependent kinase 5/CDK5 activator 1 (Homo sapiens)
Conditions: at 10 µM

Question: Which residual activity does the source give for `COC(=O)[C@@]1(O)C[C@H]2O[C@]1(C)n1c3ccccc3c3c4c(c5c6ccccc6n2c5c31)C(=O)NC4` here?
Answer: 1%

Question: Which residual activity does the source give for `N/C(=N\[N+](=O)[O-])N/N=C\c1ccc(-c2cccc([N+](=O)[O-])c2)o1` here?
Answer: 86%

Question: Which residual activity does the source give for `COc1cc2ncnc(Nc3ccc(OCc4ccccc4)cc3)c2cc1OC` here?
Answer: 83%

Question: For `COc1ccc2c(c1)/C(=C/c1cnc[nH]1)C(=O)N2`, which residual activity is on record?
Answer: 0%

Question: For `CCn1cnc2c(Nc3cccc(Cl)c3)nc(N[C@@H]3CCCC[C@@H]3N)nc21`, which residual activity is on record?
Answer: 0%

Question: For `O=C1Nc2ccc3ncsc3c2/C1=C/c1c[nH]cn1`, which residual activity is on record?
Answer: 0%

Question: With `O=c1[nH]c2ccccc2n1C1CCN(Cc2ccc(-c3nc4cc5[nH]cnc5cc4nc3-c3ccccc3)cc2)CC1` as the compound, how does the residual activity read?
Answer: 77%

Question: With `C[S+]([O-])c1ccc(-c2nc(-c3ccc(F)cc3)c(-c3ccncc3)[nH]2)cc1` (stereo not given) as the compound, how does the residual activity read?
Answer: 121%

Question: For `O=[N+]([O-])/C=C/c1ccc2c(c1)OCO2`, which residual activity is on record?
Answer: 106%

Question: `CC(C)[C@H](CO)Nc1nc(Nc2cccc(Cl)c2)c2ncn(C(C)C)c2n1` was tested. Which residual activity did it give?
Answer: 0%

Question: For `O=C1NC(=O)c2c1c1c3ccccc3n3c1c1c2c2ccccc2n1C1CCC3O1`, which residual activity is on record?
Answer: 86%

Question: With `CN[C@@H]1C[C@H]2O[C@@](C)([C@@H]1OC)n1c3ccccc3c3c4c(c5c6ccccc6n2c5c31)C(=O)NC4` as the compound, how does the residual activity read?
Answer: 2%

Question: Which residual activity does the source give for `CC(C)(C)c1cc(C=C(C#N)C#N)cc(Br)c1O` here?
Answer: 113%

Question: How did the residual activity turn out when `COc1cc(OC)c(/C=C2\C(=O)Nc3ccccc32)c(OC)c1` was run?
Answer: 85%

Question: How did the residual activity turn out when `c1cc(-c2cnn3cc(-c4ccc(OCCN5CCCCC5)cc4)cnc23)ccn1` was run?
Answer: 10%
